In PubChem BioAssay (NCI):
Compounds without any hit were thinned out: in the full panel of roughly 83,000, 20% have a hit.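 Growth was measured after 48 h exposure to one concentration of compound in 96-well plates. Values under 10 count as active.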 Values without a mark were called inactive. Activity calls are given as the source filed them.

Experiments:
Experiment in all cases: NCI-60 one-dose screen, 48 h (100 = growth as untreated, 0 = no growth, -100 = all killed)
Conditions in all cases: 10 µM unless noted
HCT-15 colon = system: HCT-15 colon
HT29 colon = system: HT29 colon
SNB-75 CNS = system: SNB-75 CNS
U251 CNS = system: U251 CNS
PC-3 prostate = system: PC-3 prostate
SK-MEL-5 melanoma = system: SK-MEL-5 melanoma
UACC-62 melanoma = system: UACC-62 melanoma
LOX IMVI melanoma = system: LOX IMVI melanoma
SK-MEL-28 melanoma = system: SK-MEL-28 melanoma

Row | Structure (SMILES) | growth (HCT-15 colon) | growth (HT29 colon) | growth (SNB-75 CNS) | growth (U251 CNS) | growth (PC-3 prostate) | growth (SK-MEL-5 melanoma) | growth (UACC-62 melanoma) | growth (LOX IMVI melanoma) | growth (SK-MEL-28 melanoma)
1 | Cc1cc2cc3cc(C)c(N(C)C)cc3[n+](C)c2cc1N(C)C | 65.6% | 16.6% | 35.4% | 12.3% | 4.2% (active) | 42.1% | 56% | 25.9% | 39.6%
2 | C=CC[N+]1(CC)CCN=C1CCCCCCCCCCCCCCCCC (stereo not drawn) | -88.6% (active) | -100% (active) | -92.1% (active) | -100% (active) | -68.6% (active) | -100% (active) | -86.1% (active) | -96.3% (active) | -76.1% (active)
3 | COCCCN=C(N)c1ccc(NC(=O)c2ccc(C(=O)Nc3ccc(C(N)=NCCCOC)cc3)cc2)cc1 | 118% | 110% | 86.4% | 99.1% | 125% | 78.3% | 91% | 120% | 226%
4 | CCCCCCCCCc1cc(CN2CCCCC2)c(O)c(CN2CCCCC2)c1 | 52.3% | 40.5% | 60.6% | 45.1% | 53.7% | 40% | 72.9% | 48.6% | 74%
5 | O=c1c2c3c(sc2n2c(CCl)nnc2n1Cc1ccccc1)CCCC3 | -89.4% (active) | -100% (active) | -61.3% (active) | -99.2% (active) | -100% (active) | -96.1% (active) | -72.8% (active) | -100% (active) | -100% (active)
6 | Cn1c2ccccc2c2c3c(c4c5ccccc5n(CCCCCC#N)c4c21)C(=O)N(O)C3=O | 13.9% | 4.37% (active) | 17.2% | 12.8% | 24.3% | -80.3% (active) | -18.5% (active) | -66.7% (active) | 6.74% (active)
7 | O=C1Nc2c(ccc(Cl)c2Cl)/C1=C/c1cc(Br)c(O)c(Br)c1 | 52.4% | 56.6% | 70.2% | 66.2% | 59.4% | 23.2% | 26.1% | 59.6% | 58.3%
8 | C(=N\Nc1nnn(Cc2ccccc2)n1)/c1ccccc1 | 23.1% | 20.1% | 75% | 31.7% | 51.9% | 32% | 41.5% | 48.8% | 45.4%
9 | Cn1c2ccccc2c2c3c(c4c5ccccc5[nH]c4c21)C(=O)N(N)C3=O | 68.2% | 60.3% | 63.9% | 37.3% | 59.6% | 31% | 22.6% | 23.4% | 66.5%
10 | O=C(CNC1C2CC3CC(C2)CC1C3)Sc1nnc2sc3ccccc3n12 (stereo not drawn) | 105% | 106% | 76.5% | 104% | 77.4% | 93.9% | 88.2% | 94.5% | 112%
11 | Cc1cc(=O)oc2cc(Oc3nc(-c4ccc(Cl)cc4)cn4c(-c5ccc(Cl)cc5)cnc34)ccc12 | 63.8% | 47.7% | 91.6% | 88.1% | 87.9% | 84.4% | 99.3% | 84.4% | 38.3%
12 | CC#CC#Cc1cccc(=O)o1 | 36.1% | 45.3% | 82.4% | 75.1% | 78.6% | 70.3% | 40.8% | 61.5% | 23.9%
13 | O=C(/C=C\c1ccc2ccccc2n1)c1cc(Cl)ccc1O | 73.6% | 71.6% | 90.6% | 44.3% | 90.9% | 97% | 71.4% | 40.8% | 99.6%
14 | CNC(=O)c1cc(Oc2ccc3nc(NC(=O)Nc4ccc(CN5CCOCC5)c(C(F)(F)F)c4)sc3c2)ccn1 | 24.5% | 45.3% | 59.4% | 22.2% | 8.35% (active) | -55.4% (active) | 0.564% (active) | 16.7% | 25.1%
15 | O=C(O)c1cccc2c1-c1ccccc1C2=O | 95.7% | 103% | 86.8% | 95.7% | 94% | 102% | 90.1% | 97.5% | 109%
16 | Cn1c2c(Cl)c(Cl)ccc2c2ccn3c(=O)c4ccccc4nc3c21 | 102% | 105% | 91.6% | 100% | 101% | 95.2% | 90.6% | 104% | 117%
17 | O=C1C=CC(=O)N1c1ccc(Cc2ccc(N3C(=O)C=CC3=O)cc2)cc1 | 91.1% | 133% | 164% | 96.8% | 91.2% | 96.3% | 83.7% | 96.1% | 120%
